Only some compounds are listed: those with a hit (about 8.9% of all), similar ones and a draw of the others.
ALOX12 inhib = 12-hLO (ALOX12) enzyme inhibition; P18054; purified 12-hLO, xylenol orange hydroperoxide absorbance; Potency, µM (doses to about 57.1 µM), actives largely listed as inhibitors; actives 0.12% (n = 150,000); AID 1452; also: nearly all actives have a fitted effect of over 55% in size
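Hydroperoxide formation by human 12-lipoxygenase from 40 uM arachidonic acid was followed colorimetrically via ferric-xylenol orange complex, using the 573/405 nm absorbance ratio. Enzyme concentration was 150 nM, with 30 min reaction at room temperature.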
NPSR antagonist = antagonists of human neuropeptide S receptor cAMP signaling. CHO-NPSR cells, cAMP TR-FRET, antagonist mode. Potency, µM (titrated, usually from 38.3 µM), most hits filed as inhibitors. actives 1% (n = 220,000). AID 1461. Q6W5P4; also: nearly all actives have a fitted effect of over 50% in size
Target sequence (Q6W5P4 whole entry, looked up): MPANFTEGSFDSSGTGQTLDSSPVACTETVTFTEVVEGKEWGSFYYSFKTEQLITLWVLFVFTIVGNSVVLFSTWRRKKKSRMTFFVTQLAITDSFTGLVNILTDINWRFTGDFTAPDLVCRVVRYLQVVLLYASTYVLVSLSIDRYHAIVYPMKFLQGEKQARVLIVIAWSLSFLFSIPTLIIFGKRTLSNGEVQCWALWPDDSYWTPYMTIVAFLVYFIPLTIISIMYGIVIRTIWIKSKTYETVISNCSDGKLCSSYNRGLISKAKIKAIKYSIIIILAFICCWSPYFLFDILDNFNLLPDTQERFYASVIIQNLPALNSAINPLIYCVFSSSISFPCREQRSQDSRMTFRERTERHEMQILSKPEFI
IMPase Li inh = IMPase inhibition in cells with lithium potentiation. CHO-M1 cells, IP1 TR-FRET (IP-One), carbachol + lithium. Potency, µM (series often up to 59.4 µM), hits mostly inhibitors. actives 0.35% (n = 210,000);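 also: IP1 builds up when IMPase is blocked and the TR-FRET signal falls; nearly all actives have a fitted effect of over 50% in size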
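CHO cells stably expressing M1 receptor (2000/well, cultured 16–30 h) treated 30 min at 37C with compound plus low lithium. Cytosolic IP1 by TR-FRET (665/620 ratio and 620 channel) after 10 min lysis; AC50 by Hill fit.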
ALDH1A1 inh = ALDH1A1 (human) enzyme inhibition; Potency, µM (titrated, usually from 75.3 µM), usual class: inhibitors; AID 1030; Purified ALDH1A1, NADH fluorescence, propionaldehyde substrate; actives 7.3% (n = 220,000); active = well fitted inhibition curve with a large enough effect, not every such curve was filed as active; inconclusive = small, poorly fitted or top-dose-only effect, or another doubt; inactive = no such curve, though single readings can be large or run the other way
IMPase cell inh = IMPase inhibition in cells; P97697; CHO-M1 cells, IP1 accumulation, HTRF TR-FRET ratio; inhibition (IP1 accumulation), % at 46.1 µM; 120,000 tested, under 10 active; AID 901; active = well fitted curve in the direction sought with a large enough effect in the signal ratio, not every such curve was filed as active; inconclusive = small, poorly fitted or top-dose-only effect, or a change in a side signal; inactive = no such curve, though single readings can be large or run the other way; the % refers to the signal ratio;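 also: cells stimulated with carbachol in lithium chloride buffer; higher means more IMPase inhibition seen as more IP1 and lower FRET ratio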
Target sequence (P97697 whole entry, looked up): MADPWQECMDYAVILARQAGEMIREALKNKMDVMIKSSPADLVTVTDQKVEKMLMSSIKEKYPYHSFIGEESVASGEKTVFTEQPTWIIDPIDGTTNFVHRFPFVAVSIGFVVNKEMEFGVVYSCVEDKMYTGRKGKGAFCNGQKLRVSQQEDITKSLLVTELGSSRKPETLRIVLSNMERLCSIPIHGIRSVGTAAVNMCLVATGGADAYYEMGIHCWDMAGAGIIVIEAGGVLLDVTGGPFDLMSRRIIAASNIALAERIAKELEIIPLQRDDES
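The IP-One HTRF competitive assay in carbachol-stimulated CHO-M1 cells quantifies cellular IP1. Compounds spanned up to 46 uM final, and activity is expressed as AC50 from concentration-response fits of the ratio and donor data.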
HPGD inh = blocks human HPGD enzyme activity. AID 894. purified HPGD, NADH fluorescence kinetic, PGE2 substrate. Potency, µM, actives largely listed as inhibitors. actives 4.3% (n = 150,000); active = well fitted inhibition curve with a large enough effect, not every such curve was filed as active; inconclusive = small, poorly fitted or top-dose-only effect, or another doubt; inactive = no such curve, though single readings can be large or run the other way
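NADH formation kinetics: reaction with 30 uM PGE2 and 1 mM NAD+ (final), 20 nM enzyme, Tris-HCl pH 8 with Tween 20, after 15 min compound preincubation at room temperature. Fluorescence change, last versus first of five reads.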
A number is an active result; - = inactive; ? = inconclusive; . = not tested or not shown; [ ] = another dose, or the depositor's remark. Unless noted, calls follow the shape of the dose curve; as a rule, active = well fitted curve in the direction sought with a large enough effect; inconclusive = small, poorly fitted or top-dose-only effect, or another doubt; inactive = no such curve, though single readings can be large; an effect the other way counts as inactive or inconclusive.

SMILES	ALOX12 inhib	NPSR antagonist	IMPase Li inh	ALDH1A1 inh	IMPase cell inh	HPGD inh
CCCOC(=O)c1ccc(-n2nnnc2SCC(=O)N2CCCCC2)cc1	-	-	-	?	-	-
CCOC(=O)C1=C(C)OC2(O)c3ccccc3C(=O)C12O (configuration not stated)	.	-	.	.	.	.
O=C1C=CC(=O)N1c1ccc(OC(F)F)cc1	-	-	-	0.71µM	.	7.1µM
O=C1CC(N2CCC(O)CC2)C(=O)N1c1ccc(Br)cc1 (configuration not stated)	-	-	-	22µM	-	-
C/C(=N\Nc1cccc(Cl)c1)c1ccncc1	.	-	-	-	.	.
Cc1ccc2oc3c(c(=O)c2c1)C(c1cccc(O)c1)N(CCCN1CCOCC1)C3=O (configuration not stated)	.	.	.	.	-	.
CC(=O)N=C1SC2CS(=O)(=O)CC2N1c1c(Cl)cccc1Cl (configuration not stated)	-	-	.	?	-	.
c1coc(-c2nnc3sc(-c4cccs4)nn23)c1	-	-	-	20µM	?	-
Cc1nn2c(CN(C(=O)CN3CCOCC3)c3ccccc3)nnc2c2ccccc12	-	-	-	18µM	-	-
O=S1(=O)c2ccccc2N=NN1Cc1cc(Cl)cc(Cl)c1	-	-	-	?	-	?
Cc1ccc(S(=O)(=O)N2CCOCC2)cc1C(=O)c1nccn1C	.	-	-	18.9µM	.	.
C=CCN1C=C2C(=O)C(C)(OC(=O)CC)C(=O)C=C2C=C1CCCC (configuration not stated)	-[11.4 µM]	-	-	-[13.5 µM]	.	-
COc1ccc(CNC(=O)CN(c2ccccc2)S(=O)(=O)N(C)C)cc1	.	-	-	-	-	.
Cc1ccccc1NC(=O)CSc1n[nH]c(-c2ccco2)n1	.	-	-	-	.	.
CCC(=O)Nc1cccc(NC(=O)CSc2nnnn2Cc2ccccc2)c1	-	-	-	20µM	-	-
Cc1nnc(NC(=O)CSc2ncnc3c2cnn3-c2ccccc2C)s1	-	-	-	-	-	-
C/C(Cn1nc([N+](=O)[O-])cc1C)=N\NC(=O)COc1ccccc1[N+](=O)[O-]	-	-	-	14µM	.	-
COc1ccc(N2CCN(C(=O)c3ccc(C(C)(C)C)cc3)CC2)cc1	-	-	-	8.91µM	-	-
Cc1ccc2oc3c(c(=O)c2c1)C(c1ccc(F)cc1)N(CCCN1CCOCC1)C3=O (configuration not stated)	-	-	-	3.5µM	-	-
O=C(CSc1nncc2ccccc12)N1CCCCC1	.	-	-	10µM	.	.
CCOc1nc(SCCOc2ccc(Cl)cc2Cl)nc(N(C)C)n1	-	-	-	-	.	-
O=C(NNc1ccccc1)C(=O)NNS(=O)(=O)c1ccc(CCCl)cc1	.	-	.	6.3µM	.	.
Cc1nn2c(COc3ccc(NC(=O)C(C)C)cc3)nnc2c2ccccc12	.	-	-	-	.	.
COc1ccc(/C(N)=N/OC(=O)CCc2ccccc2)cc1	.	-	-	?	.	.
O=C(/C=C/c1ccccc1)N1CCN(Cc2nc3ccccc3c(=O)[nH]2)CC1	-	-	-	?	-	32µM
SMILES	ALOX12 inhib	NPSR antagonist	IMPase Li inh	ALDH1A1 inh	IMPase cell inh	HPGD inh
O=C(C1=C(O)C(=O)N(CCOCCO)C1c1cccc([N+](=O)[O-])c1)c1cccs1 (configuration not stated)	.	-	.	.	.	.
O=C(CSc1nc2ccccc2s1)NC1CCCC1	.	-	.	.	.	.
COc1cccc(CC(=O)Nc2nc3c(s2)C(=O)CC(C)(C)C3)c1	.	-	?	1.3µM	.	.
CCOc1ccc(-n2c(N)c(C(=O)NCc3ccco3)sc2=S)cc1	-	-	-	22.4µM	-	31.6µM
Cc1ccc(-c2nc(=S)c3c(n2CC2CCCO2)CC(C)(C)OC3)cc1 (configuration not stated)	-	-	-	-	-	-
Cc1nc(N2CCN(S(=O)(=O)c3cccc4nonc34)CC2)c2c3c(sc2n1)CCCC3	-	?	-	?	-	-
O=C(O)CCCC(=O)N1CCc2cc(S(=O)(=O)NCc3ccccc3)ccc21	.	-	-	-	.	.
COc1ccc(Br)cc1S(=O)(=O)NCCCN1CCOCC1	.	-	-	-	.	.
CCN(CC)c1ccc(N=Cc2ccccc2[N+](=O)[O-])cc1	-	-	-	2µM	.	-
Cc1ccccc1C(=O)c1c[nH]c(C(=O)NCCc2ccccn2)c1	.	-	-	22µM	.	.
CC(C(=O)O)n1c(C(F)(F)F)nc2ccccc21 (configuration not stated)	-	-	-	-	-	-
CC(=O)c1cccc(Nc2ccc(-c3ccccc3F)nn2)c1	.	-	-	?	.	.
O=C(Nc1ccccc1)N1CCN(Cc2ccc(Cl)cc2)CC1	.	-	-	-	.	.
Cc1ccc(CNC(=O)CN2CCN(Cc3ccc(F)cc3Cl)C2=O)cc1	.	.	.	.	-	.
Cc1ccc(NC(=S)/N=C(\N)Nc2nc(C)c3ccccc3n2)cc1C	5.62µM	-	?	-	-	-
Cn1c(SCC(=O)N2CCN(c3ccccc3)CC2)nnc1-c1ccccc1	-	?	-	7.9µM	-	-
COc1ccc(C(=O)c2coc3ccc(O)c(CN4CCCCC4)c23)cc1	-	?	-	12.6µM	-	-
COC(=O)c1ccc(NC(C)=O)o1	-	-	-	-	-	-
Cc1cc(/C=C(\C#N)c2nnc(N3CCOCC3)n2-c2ccccc2)c(C)n1-c1ccccc1	-	-	-	?	.	-
COc1cc(C(=S)N2CCN(c3cccc(Cl)c3)CC2)ccc1O	.	-	-	3.5µM	.	.
CCn1c(SCC(=O)c2ccc(NC(C)=O)c(OC)c2)nnc1-c1ccc(NS(C)(=O)=O)cc1	-	-	-	-	.	-
CCOC(=O)c1nnn(CC(=O)N2N=C(c3ccccc3)CC2c2ccccc2)c1C(=O)OCC (configuration not stated)	-	-	?	-	-	?
Cc1ccc(C(=O)NCCCNc2ccccc2[N+](=O)[O-])cc1	.	-	-	2.2µM	.	.
C=CCN1C(=O)/C(=c2\sc3nc(=O)c(Cc4ccccc4)nn3c2=O)c2ccccc21	.	-	.	3.5µM	.	.
COc1ccc(C(=O)N2CCC3(CCCN(c4cccc(-c5ccccc5)c4)C3)CC2)cc1	-	.	-	22µM	.	-
COc1ccc(C(=O)N2CCN(C(=O)c3ccco3)CC2)cc1	-	-	-	?	-	-
Cc1cn(S(=O)(=O)c2ccc(Br)c3ccccc23)cn1	-	1µM	11.2µM	-	?	-
CC(C)(C)C(=O)NC(=S)N1CCc2ccccc21	.	-	-	11µM	.	.

Bioassay records from PubChem BioAssay.
